Measurements reported in PubChem BioAssay.
Activity calls are given as the source filed them.

These compounds were tested on XIP peptide (Xip251-270) binding (assay: small-molecule binders of XIP peptide, primary screen, biochemical, small-molecule microarray, fluorescence 635/667 nm, 0.1 µg/mL protein (AID 1182)). Settings: fluorescent protein binding, 635 nm, higher = more signal, called active from +8 up or from −8 down.

Composite z-score, inactive:
CCCNC(=O)OC[C@H]1O[C@H](CCON=C[C@@H](OC)[C@H](C)C=CCC(=O)OC)C=C[C@@H]1Oc1ccc(OC)cc1 0.228
O=C1[C@H]2[C@H]3[C@H](O)[C@H](O)CC(=NO[C@@H]4O[C@H](CO)[C@@H](O)[C@H](O)[C@H]4O)[C@@H]3CC[C@H]2C(=O)N1c1ccc(F)cc1F 0.34
CCc1cc2c(nc1CC)CCN(CCC(C)=NOC[C@@H](O)COCc1ccco1)C2 2.62
c1ccc(C2NCCc3c2[nH]c2ccccc32)cc1 (stereo unspecified) 0.657
COC(=O)CC=C[C@H](C)[C@@H](OCc1ccccc1Br)C(C)C 0.864
COC(=O)[C@H](C)NC(=O)CCC1CC(OC(=O)NCCc2ccc(F)cc2)CC2(CCCC(COC(=O)NCC(c3ccccc3)c3ccccc3)O2)O1 (stereo partly specified) 0.477
CCOC(=O)NN=C1C[C@@H](O)[C@@H](O)[C@@H]2[C@@H]3C(=O)N(C[C@@H]4CCCO4)C(=O)[C@@H]3CC[C@@H]12 0.0985
CO[C@@H]1COC(=O)CC=C[C@@H](C)[C@@H]2C=C[C@H](O)[C@@H](COC(=O)[C@H](C)NC(=O)CC=C[C@H]1C)O2 0.78
CC(C)[C@@H](OCc1ccccc1)[C@H](C)C=NO[C@H](C)c1cn([C@H](CO)Cc2ccccc2)nn1 -0.2
CC(C)=CCCC(C)=CCON=C1[C@H]2CCn3c(=O)n(Cc4cc5c(cc4Cl)OCO5)c(=O)n3[C@H]2[C@H](O)[C@@H]2O[C@H]12 -0.0418
O=C1[C@H]2[C@H]3[C@H](O)[C@H](O)CC(=NO[C@@H]4O[C@H](CO)[C@@H](O)[C@H](O)[C@H]4O)[C@H]3CC[C@H]2C(=O)N1C1CCCCC1 0.269
O=C1[C@H]2[C@H]3[C@H](O)[C@H](O)CC(=NOC[C@@H](O)COCc4ccco4)[C@H]3CC[C@H]2C(=O)N1c1cccc(Oc2ccccc2)c1 0.283
COC(=O)CC=C[C@H](C)[C@H](CO)NS(=O)(=O)c1ccc(C)cc1 -0.291
CCN1C(=O)[C@H]2[C@H]3[C@H](O)[C@H](O)CC(=NOCc4ccccc4)[C@H]3CC[C@H]2C1=O -0.0513
CC(=O)C[C@H](O)[C@@H](NC(=O)OC(C)(C)C)C(C)C -0.0306
C[C@H]1CC[C@@H](C(=O)O)N[C@@H]1c1ccc(C#CCN(C)C)cc1 0.908
CC(C)=NOCc1ccc(-c2cc(-c3ccccc3)no2)cc1 -0.191
COC(=O)CC1OC1[C@H](C)[C@@H](OC)C(C)C (stereo partly specified) -0.0835
C#CCCCON=C1C[C@@H](O)[C@@H](O)[C@@H]2[C@@H]3C(=O)N([C@@H](C)c4ccccc4)C(=O)[C@@H]3CC[C@H]12 -0.396
CC(=O)OC[C@H]1O[C@H](CCON=C[C@@H](C)[C@H](OCc2ccccc2)C(C)C)C=C[C@@H]1OC(C)=O 0.72
CCOC(=O)[C@H](CC(C)C)NC(=O)CCC1CC(OC(=O)NCCc2ccc(F)cc2)CC2(CCCC(COC(=O)NCc3ccccc3)O2)O1 (stereo partly specified) 0.137
CO[C@@H]1COC(=O)CCC[C@@H](C)[C@H](OC)COC(=O)[C@H](Cc2ccccc2)NC(=O)CC=C[C@H]1C 0.0232
CC(C)[C@H](NC(=O)OC(C)(C)C)[C@@H](O)CC(=O)OC(C)(C)C -0.182
COc1ccc(COC(=O)NN=C2C[C@@H](O)[C@@H](O)[C@@H]3[C@@H]4C(=O)N(Cc5ccc6c(c5)OCO6)C(=O)[C@@H]4CC[C@@H]23)cc1 0.361
C=CC[C@@H]1C=C[C@H](ON=C2c3cc(OC)ccc3O[C@H](c3cccc(OC)c3)[C@H]2O)[C@@H](CO)O1 0.0897
CC(C)(C)N1C(=O)[C@H]2[C@H]3[C@H](O)[C@H](O)CC(=NO[C@@H]4O[C@H](CO)[C@@H](O)[C@H](O)[C@H]4O)[C@@H]3CC[C@H]2C1=O 1.16
CC(C)CON=C1C[C@@H](O)[C@@H](O)[C@@H]2[C@@H]3C(=O)N(Cc4ccccc4)C(=O)[C@@H]3CC[C@@H]12 -0.347
O=C(NN=C1C[C@@H](O)[C@@H](O)[C@@H]2[C@@H]3C(=O)N(c4cccc(Oc5ccccc5)c4)C(=O)[C@@H]3CC[C@@H]12)OCc1ccccc1 -0.0987
CC(=O)OC[C@H]1O[C@H](CCON=C(C)CCC(=O)OC[C@H]2O[C@H](C#Cc3ccccc3)C=C[C@@H]2Oc2ccc(C)cc2)C=C[C@@H]1OC(C)=O -0.365
CCOC(=O)CCN1C(=O)[C@H]2[C@H]3[C@H](O)[C@H](O)CC(=NNC(=O)OCc4ccc(OC)cc4)[C@@H]3CC[C@H]2C1=O 0.59
CCOC(=O)[C@H](Cc1ccccc1)NC(=O)CCC1CC(OC(=O)NCc2ccc3c(c2)OCO3)CC2(CCCC(COC(=O)NCc3ccccc3)O2)O1 (stereo partly specified) -0.148
CCOC(=O)CCN1C(=O)[C@H]2[C@H]3[C@H](O)[C@H](O)CC(=NOCc4ccccc4)[C@@H]3CC[C@H]2C1=O 0.204
C[C@H](c1ccccc1)N1C(=O)[C@H]2[C@@H]3C(=CC[C@H]2C1=O)C(=O)[C@H]1O[C@H]1[C@H]3O -0.584
O=C1C[C@@H](O)[C@@H](O)[C@@H]2[C@@H]3C(=O)N(C4CCCCC4)C(=O)[C@@H]3CC[C@H]12 -0.149
O=C1CCCC2OC12C(O)CCc1ccccc1 (stereo unspecified) -0.128
O=C1[C@H]2[C@H]3[C@H](O)[C@H](O)CC(=NOCc4ccccc4)[C@H]3CC[C@H]2C(=O)N1c1ccc(F)cc1F -0.0939
